Inconclusive results are not listed. Activity calls are given as the source filed them. Rule for the calls: active = hit-call score of the fitted dose curve at least 0.9, where 1 is the maximum; inconclusive = response in the unintended direction; inactive = score below 0.9.
Each compound was assayed against rat Monoamine Oxidase, MAO-B, Central (MAOBC), Maob (gene 25750) (UniProt P19643) (assay: NVS_ENZ_rMAOBC: NovaScreen (NVS) Enzymatic Assay for rat Monoamine Oxidase, MAO-B, Central (MAOBC) (AID 2283238)).
Sequence of rat Monoamine Oxidase, MAO-B, Central (MAOBC), Maob (gene 25750) (P19643 whole entry, looked up): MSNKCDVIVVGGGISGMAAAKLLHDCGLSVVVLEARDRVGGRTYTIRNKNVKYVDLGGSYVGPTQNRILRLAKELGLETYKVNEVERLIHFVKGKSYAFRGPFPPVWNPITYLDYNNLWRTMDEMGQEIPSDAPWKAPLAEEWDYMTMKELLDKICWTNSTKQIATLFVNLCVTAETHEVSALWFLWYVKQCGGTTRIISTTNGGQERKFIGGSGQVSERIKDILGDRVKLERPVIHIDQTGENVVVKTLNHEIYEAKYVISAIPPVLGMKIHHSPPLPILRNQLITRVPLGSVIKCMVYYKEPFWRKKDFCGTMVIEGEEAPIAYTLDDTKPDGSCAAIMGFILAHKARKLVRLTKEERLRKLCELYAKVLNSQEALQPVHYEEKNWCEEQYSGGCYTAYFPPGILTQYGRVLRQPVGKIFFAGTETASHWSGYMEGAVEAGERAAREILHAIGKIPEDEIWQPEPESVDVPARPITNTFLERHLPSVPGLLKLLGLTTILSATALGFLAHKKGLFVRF
Outline: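 Here MAO-B activity in rat brain preparations is quantified radiometrically, counts taken at 1.17 hours. Concentration-response runs reach 50 uM, with plate controls, and values are fitted as loss of signal from the DMSO baseline.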

| Compound | outcome | AC50 |
| --- | --- | --- |
| Cc1ccc(C)c(C)c1 | inactive |  |
| CS(=O)(=O)OCCCCOS(C)(=O)=O | inactive |  |
| CCCCCC(C)OC(=O)COc1ccc(Cl)c2cccnc12 (stereo not given) | inactive |  |
| CCOC(=O)[C@H](C)Oc1ccc(Oc2nc3ccc(Cl)cc3o2)cc1 |  | 1.57 µM (active) |
| CCOC(=O)C(C)Oc1ccc(Oc2nc3ccc(Cl)cc3o2)cc1 (stereo not given) | inactive |  |
| Cc1cccc(C)c1O | inactive |  |
| COC(=O)c1ccc(C(=O)OC)cc1 |  | 25 µM (active) |

What follows are compounds tested against rat Monoamine Oxidase, MAO-B, Peripheral (MAOBP), Maob (gene 25750) (UniProt P19643) (assay: NVS_ENZ_rMAOBP: NovaScreen (NVS) Enzymatic Assay for rat Monoamine Oxidase, MAO-B, Peripheral (MAOBP) (AID 2283242)).
Sequence of rat Monoamine Oxidase, MAO-B, Peripheral (MAOBP), Maob (gene 25750) (P19643 whole entry, looked up): as above

| Compound | outcome | AC50 |
| --- | --- | --- |
| NC(=Nc1ccccc1)Nc1ccccc1 | inactive |  |
| CS(=O)(=O)OCCCCOS(C)(=O)=O | inactive |  |
| CCOC(=O)[C@H](C)Oc1ccc(Oc2nc3ccc(Cl)cc3o2)cc1 |  | 15.9 µM (active) |
| OCC(CO)(CBr)CBr | inactive |  |
| CCCCCCC(C=O)=Cc1ccccc1 | inactive |  |
| COC(=O)c1ccc(CNS(C)(=O)=O)cc1S(=O)(=O)NC(=O)Nc1nc(OC)cc(OC)n1 |  | 35.5 µM (active) |
| O=C1NS(=O)(=O)c2ccccc21 | inactive |  |
| CCOC(=O)C(C)Oc1ccc(Oc2nc3ccc(Cl)cc3o2)cc1 (stereo not given) |  | 29.9 µM (active) |
| CC=Cc1ccc(O)c(OC)c1 | inactive |  |
| Cc1oc(-c2ccccc2)nc1CCOc1ccc(C[C@H](Nc2ccccc2C(=O)c2ccccc2)C(=O)O)cc1 | inactive |  |
| CC1=C(/C=C/C(C)=C/C=C/C(C)=C/C(=O)O)C(C)(C)CCC1 | inactive |  |
| CC(C)(O)c1ccc(CNC(=O)c2cccnc2Oc2ccc3nonc3c2)cc1 | inactive |  |

These compounds were tested on rat Monoamine Oxidase, MAO-A, Central (MAOAC), gene 29253 (assay: NVS_ENZ_rMAOAC: NovaScreen (NVS) Enzymatic Assay for rat Monoamine Oxidase, MAO-A, Central (MAOAC) (AID 2283243);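 note: potency refers to inhibition seen as signal drop below DMSO baseline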).
Outline: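 Scintillation read-out of MAO-A activity in rat brain lysate, 1.5 h post-dosing. Primary single-concentration screen: 25 uM, duplicate; actives re-tested in concentration series. DMSO = negative control/baseline.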

| Compound | AC50 | outcome |
| --- | --- | --- |
| COc1ccc2nc(N)sc2c1 | 9.33 µM (active) |  |
| C=Cc1cccc(C)c1 |  | inactive |
| CCN(CC)c1ccc2c(C)cc(=O)oc2c1 | 8.36 µM (active) |  |
| O=C1c2ccccc2C(=O)c2c(O)ccc(O)c21 | 18.3 µM (active) |  |
| O=[N+]([O-])c1ccc(O)cc1C(F)(F)F | 21.1 µM (active) |  |
| Cn1c(=O)[nH]c2ncn(C)c2c1=O | 34.9 µM (active) |  |
| CCOC(=O)[C@H](C)Oc1ccc(Oc2nc3ccc(Cl)cc3o2)cc1 | 17.4 µM (active) |  |
| Nc1ccc(Cl)c([N+](=O)[O-])c1 | 12.8 µM (active) |  |
| Oc1ccc(Nc2ccccc2)cc1 | 17.7 µM (active) |  |
| CN1CN(C)CN(C)C1 |  | inactive |
| CC(=O)CCc1ccc(O)cc1 | 17.5 µM (active) |  |
| c1ccc2c(c1)[nH]c1ccccc12 | 16.7 µM (active) |  |
| CC=Cc1ccc(OC)c(OC)c1 | 17.2 µM (active) |  |
| c1ccc2cc3ccccc3cc2c1 | 25 µM (active) |  |
| CCOc1ccc(NC(C)=O)cc1 | 21 µM (active) |  |
| CCCCCCCCCCCCCCCC[N+](C)(C)Cc1ccccc1 |  | inactive |
| CCCCCCC(C)OC(=O)COc1nc(F)c(Cl)c(N)c1Cl (stereo not given) |  | inactive |
| Oc1cccc2ccccc12 | 15.4 µM (active) |  |
| CCOC(=O)C(C)Oc1ccc(Oc2nc3ccc(Cl)cc3o2)cc1 (stereo not given) |  | inactive |
| Oc1cccc2c(O)cccc12 | 25 µM (active) |  |
| c1ccc2c(c1)ccc1ncccc12 | 2.35 µM (active) |  |
| CCOC(=O)CC(CC(=O)OCC)(OC(C)=O)C(=O)OCC | 25 µM (active) |  |
| CNNCc1ccc(C(=O)NC(C)C)cc1 | 18 µM (active) |  |
| Cc1c(Cl)c(=O)oc2cc(O)ccc12 | 12.2 µM (active) |  |
| CC=Cc1ccc(OCC)c(O)c1 | 20.3 µM (active) |  |
| O=c1c2ccccc2oc2ccccc12 | 7.58 µM (active) |  |

— PubChem BioAssay (EPA / NIEHS)
